From PubChem BioAssay (NCATS) come the findings set out here.

Test [1] in a line: Cell Viability - BJ (AID 421; calls by dose curve;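 also: potency is read from the fitted curve at half-maximal effect; cells exposed to compound for 40 hours at 37 °C before readout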). Particulars: BJ fibroblast viability, qHTS. The method in brief:
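Cytotoxicity in human BJ foreskin fibroblasts is scored as loss of cellular ATP after a 40-hour exposure, measured by luciferase luminescence. Controls are DMSO and 100 uM tamoxifen.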
Background: qHTS replaces the single test concentration by a dilution series.

The nature of test [2]: Cell Viability - Hek293 (AID 427;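 active = compounds whose dose-response curve shows a full or clear partial loss of cell viability, called from curve shape rather than a numeric limit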;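 also: potency is read from the fitted curve at half-maximal effect; cells exposed to compound for 40 hours at 37 °C before reading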). The settings on record: qHTS. Put shortly:
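qHTS, human embryonic kidney (adenovirus-transformed) cells; 40 hr cpd, 37 °C; CellTiter-Glo ATP luminescence. Norm: DMSO = 0, 100 uM tamoxifen = 100% inhibition. Hill-fit AC50.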

Test [3] addresses Cytochrome P450 3A4 (Homo sapiens) (UniProt P08684). The experiment in a line: qHTS Assay for Inhibitors and Substrates of Cytochrome P450 3A4 (AID 884). Also: nearly all actives have a fitted effect of over 50% in size. Also: potency is read from the fitted curve at half-maximal effect. Put shortly:
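20 nM human CYP3A4 with 25 uM Luciferin-PPXE (at KM) in 200 mM KPO4, preincubated 10 min with compound; NADPH regeneration started a 60 min RT reaction. Luciferin detected by luminescence, normalized to 57 uM ketoconazole as full inhibition.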

Test [4] is described as follows: qHTS Assay for Identification of Small Molecule Inducers of Hypoxia Response (AID 2120; active = well fitted curve in the direction sought with a large enough effect in the signal ratio, with a control signal flat, not every such curve was filed as active; the % refers to the signal ratio; also: 0% is about no effect). Put shortly:
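HRE-bla ME-180 cells in Opti-MEM with 0.5% dialyzed FBS, pre-plated 4-5 h, then compound titration for 17 h at 37 degrees Celsius. CCF4 loaded 2.5 h at room temperature; 460/530 nm ratio gave %Activity and AC50 for induction.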

Test [5] can be described thus: qHTS assay for small molecule antagonists of retinoid X receptor alpha signaling (AID 588546).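 Also: cells stimulated with 9-cis-retinoic acid as agonist; % is scaled to controls: 0 for no effect and ±100 for the full control effect.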 Particulars: HEK293T RXRa-UAS-bla, beta-lactamase ratio, antagonist mode; measured here: W530 green channel, cytotoxicity proxy. Put shortly: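 Beta-lactamase reporter inhibition, read as CCF4 fluorescence ratio (ex 405, em 460/530 nm) after 2 h at RT. HEK293T UAS-bla cells, 2500/well, were stimulated with 9-cis-RA at 500 or 100 nM final alongside test compound for 18 h at 37 C.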

Test [6] can be described thus: qHTS assay for environmental chemicals that activate the Aryl hydrocarbon Receptor (AhR) signaling pathway (AID 651777). Also: nearly all actives have a fitted effect of over 15% in size. Also: potency is read from the fitted curve at half-maximal effect. As to activation: % of control where 0% means no effect. The settings on record: 1A2-DRE human hepatoma cells, luciferase, 24 h; activation: stronger effect = higher value. Put shortly:
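Luminescence read-out: One-Glo added for 30 min at RT after 24 hr compound treatment (37 C, 5% CO2) of human hepatoma cells expressing a DRE/CYP1A2 promoter–luciferase reporter; increased signal indicates AhR activation.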

The target of test [7] is Peroxisome proliferator-activated receptor alpha (Homo sapiens) (UniProt Q07869). The experiment in a line: qHTS assay for small molecule agonists of the peroxisome proliferator-activated receptor alpha (PPARalpha) signaling pathway (AID 651778). Also: % of control where 0% means no effect. Particulars: PathHunter PPARalpha complementation, chemiluminescence, 6 h; max response: stronger effect = higher value. Put shortly: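 Enzyme-fragment complementation assay in which ligand-bound PPARalpha translocates and forms an active enzyme that generates chemiluminescence. Cells were plated overnight, exposed to compound for 6 hr at 37 C, and then given detection reagent for 60 min at room temperature.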

Test [8] can be described thus: qHTS assay for small molecule agonists of the antioxidant response element (ARE) signaling pathway measured by Nrf2-dependant transcriptional activity - cell viability counter screen (AID 720653; active = well fitted curve in the direction sought with a large enough effect in the repeat runs; an effect the other way counts as inactive or inconclusive; also: % is scaled to controls: 0 for no effect and ±100 for the full control effect). Particulars: ARE-bla HepG2 viability, CellTiter-Glo ATP luminescence, 16 h; max response: stronger effect = lower value. Put shortly: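 ARE-bla HepG2 cells treated with compounds for 16 h at 37C; this counter screen measures viability as intracellular ATP by CellTiter-Glo luminescence after 30 min at room temperature.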

A short description of test [9]: qHTS assay for cell viability of HEK293 cells (AID 743288). Also: % is scaled to controls: 0 for no effect and ±100 for the full control effect; nearly all actives have a fitted effect of over 50% in size. The settings on record: ATP luminescence (CellTiter-Glo), 18 h; max response: stronger effect = lower value. The method in brief: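 The Tox21 protocol used parental HEK293 cells treated for 18 h at 37 C with compounds delivered by pintool; ATP-coupled luminescence after 30 min at room temperature gave viability.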

Test [10] deals with Cytochrome P450 2C19 (Homo sapiens) (UniProt P33261). Briefly: qHTS for inhibitors of CYP2C19 against the NCATS DSHEA and TCM libraries (AID 1919974).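 Also: luminescence from luciferin released by CYP2C19 oxidation of a pro-luciferin substrate.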 Also: potency is read from the fitted curve at half-maximal effect. Put shortly: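 Luminescent P450-Glo format: compounds preincubated 15 min with enzyme and luciferin substrate, reaction run 30-45 min after NADPH regeneration solution. Intraplate controls: ketoconazole for CYP3A4 and CYP2C19, sulfaphenazole for CYP2C9.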

The target of test [11] is Cytochrome P450 3A4 (Homo sapiens) (UniProt P08684). Briefly: qHTS Assay for Activators of Cytochrome P450 3A4 (AID 885). Also: nearly all actives have a fitted effect of over 65% in size. The method in brief:
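Steps: enzyme/substrate mix dispensed; compound added, 10 min RT; NADPH regeneration solution added, 60 min RT; luciferin detection buffer stops reaction; 20 min later luminescence measured.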

The target of test [12] is Glutathione peroxidase 1 (Homo sapiens) (UniProt P07203). The experiment in a line: Primary qHTS Assay for Inhibitors of Recombinant Selenoprotein Glutathione Peroxidase 1 (GPX1) (AID 1845191). Also: % is scaled to controls: 0 for no effect and ±100 for the full control effect; nearly all actives have a fitted effect of over 65% in size. The method in brief: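 GR-coupled assay: compounds preincubated 30 min at room temperature with GPX1, then reaction started with CHP; final 10 nM GPX1, 1 mM GSH, 0.5 mM CHP, 0.5 mM NADPH, 100 nM GR, 0.01% BSA, pH 7.5 Tris buffer. NADPH fluorescence (340/450 nm) read at 0 and 15 min.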

The target of test [13] is Lysosomal acid glucosylceramidase (Homo sapiens) (UniProt P04062). The experiment in a line: Glucocerebrosidase-p2 (AID 348; in the data active = potency below about 10 µM; also: potency is read from the fitted curve at half-maximal effect). Particulars: purified GBA, blue fluorogenic substrate, 40 min. Put shortly:
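Compounds titrated from 0.6 nM upwards against 0.2 nM enzyme in pH 5.9 citric acid/KH2PO4, taurocholate, tween-20; blue fluorogenic substrate 80 uM, 40 min room temperature, stopped and read Ex 365/Em 440 for AC50.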

The nature of test [14]: AP1 Signaling Pathway (AID 357; active = well fitted curve in either direction with a large enough effect, not every such curve was filed as active;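 also: ME-180 reporter cells stimulated with EGF at its EC50 level; % is scaled to controls: 0 for no effect and ±100 for the full control effect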). The settings on record: ME-180 (cervical carcinoma) AP-1-bla reporter, EGF-induced, beta-lactamase ratio, 5 h; at 7.69 µM (top of the series) unless noted. The method in brief: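 In this screen, ME-180 cells in Opti-MEM with 0.5% dialyzed FBS received EC50 EGF and compound titrations for 5 h. AP-1 reporter beta-lactamase was detected via CCF4 ratio, giving AC50 for positive and negative modulators.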

In test [15] the target is Cytochrome P450 1A2 (Homo sapiens) (UniProt P05177). Briefly: p450-cyp1a2 (AID 410; calls by dose curve; also: potency is read from the fitted curve at half-maximal effect). Put shortly: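 20nM CYP1A2 with 100uM Luciferin-ME (at Km) in 100mM KPO4; compound preincubated 10 min, NADPH regeneration added, 60 min at room temperature. Luciferin quantified by luminescence after detection reagent; normalized to 57 uM furafylline.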
Test [16] in a line: NFAT Signaling Pathway (AID 444; active = well fitted curve in either direction with a large enough effect, not every such curve was filed as active;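 also: carbachol stimulus at about its EC50 of 1 µM final; % is scaled to controls: 0 for no effect and ±100 for the full control effect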). Particulars: Jurkat NFAT-bla M1, carbachol, beta-lactamase ratio, 5 h; at 7.69 µM (top of the series) unless noted. Put shortly:
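Jurkat cells with NFAT-driven β-lactamase reporter and co-expressed M1 receptor, stimulated with carbachol (final 1 uM, ~EC50), compound titration, 5 h at 37 °C. CCF4 loaded 1 h at RT; 460/530 nm ratio gave %activity and AC50.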

The target in test [17] is Glucocorticoid receptor (Homo sapiens) (UniProt P04150). The experiment in a line: GR-EFC Redistribution (AID 451; calls by dose curve; also: potency is read from the fitted curve at half-maximal effect). The settings on record: CHO-K1 GR-EFC translocation, beta-gal luminescence, 2 h. Put shortly: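 CHO-K1 cells expressing nuclear EA and GR-ED fragments of b-gal; compounds titrated up to 46 uM final, 2 h at 37 C. GR nuclear translocation read as complemented b-gal luminescence after 1 h RT detection.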

For test [18], the target named is 3',5'-cyclic-AMP phosphodiesterase 4B (Homo sapiens) (UniProt Q07343). The experiment in a line: qHTS Assay for Inhibitors of PDE-IV (AID 607; active = well fitted activation curve with a large enough effect in the main read-out, with a control signal flat, not every such curve was filed as active; also: % of control where 0% means no effect). The method in brief:
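The readout is membrane depolarisation from a cAMP-sensing CNG channel, detected with a potential dye at ex 535/em 590. Cells were HEK293-derived (endogenous PDE-IV) at 1000 cells/well, titrated up to 22.9 uM final.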

Test [19] concerns the target Cytochrome P450 2C19 (Homo sapiens) (UniProt P33261). Briefly: qHTS Assay for Inhibitors and Substrates of Cytochrome P450 2C19 (AID 899). Also: potency is read from the fitted curve at half-maximal effect; nearly all actives have a fitted effect of over 60% in size. Put shortly:
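5 nM human CYP2C19 with 10uM Luciferin-H EGE (at KM) in 50mM KPO4, compound preincubated 10 min at 37C, then NADPH regeneration for 60 min at 37C. Luciferin read by luminescence after detection reagent; normalized to 57uM ketoconazole as full inhibition.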

Results filed as inconclusive are left out. The source made the active and inactive calls. Unless noted, calls follow the shape of the dose curve; as a rule, active = well fitted curve in the direction sought with a large enough effect; inconclusive = small, poorly fitted or top-dose-only effect, or another doubt; inactive = no such curve, though single readings can be large; an effect the other way counts as inactive or inconclusive.

Chain of Glucocorticoid receptor (Homo sapiens) (P04150 whole entry, looked up, the tested form may be a part): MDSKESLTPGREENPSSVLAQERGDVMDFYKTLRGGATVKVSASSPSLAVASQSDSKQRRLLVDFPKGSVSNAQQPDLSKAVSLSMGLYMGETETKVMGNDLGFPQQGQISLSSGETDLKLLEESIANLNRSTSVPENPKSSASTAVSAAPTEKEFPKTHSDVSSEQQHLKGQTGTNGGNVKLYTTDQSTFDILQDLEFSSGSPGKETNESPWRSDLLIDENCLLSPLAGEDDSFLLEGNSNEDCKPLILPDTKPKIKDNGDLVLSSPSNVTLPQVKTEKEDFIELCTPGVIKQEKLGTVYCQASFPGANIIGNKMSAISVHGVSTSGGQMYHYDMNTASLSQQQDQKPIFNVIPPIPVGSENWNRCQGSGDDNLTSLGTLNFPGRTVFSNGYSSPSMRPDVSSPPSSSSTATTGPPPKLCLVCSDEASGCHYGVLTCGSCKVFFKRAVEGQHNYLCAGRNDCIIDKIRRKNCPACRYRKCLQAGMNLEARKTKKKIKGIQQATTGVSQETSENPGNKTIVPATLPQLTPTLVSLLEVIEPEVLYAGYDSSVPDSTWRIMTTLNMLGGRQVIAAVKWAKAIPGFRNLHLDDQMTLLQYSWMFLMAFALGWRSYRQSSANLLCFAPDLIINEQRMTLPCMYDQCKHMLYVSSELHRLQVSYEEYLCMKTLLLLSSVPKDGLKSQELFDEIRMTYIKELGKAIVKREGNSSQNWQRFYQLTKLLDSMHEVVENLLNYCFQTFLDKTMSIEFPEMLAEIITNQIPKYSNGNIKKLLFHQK
Chain of Cytochrome P450 2C19 (Homo sapiens) (P33261 whole entry, looked up): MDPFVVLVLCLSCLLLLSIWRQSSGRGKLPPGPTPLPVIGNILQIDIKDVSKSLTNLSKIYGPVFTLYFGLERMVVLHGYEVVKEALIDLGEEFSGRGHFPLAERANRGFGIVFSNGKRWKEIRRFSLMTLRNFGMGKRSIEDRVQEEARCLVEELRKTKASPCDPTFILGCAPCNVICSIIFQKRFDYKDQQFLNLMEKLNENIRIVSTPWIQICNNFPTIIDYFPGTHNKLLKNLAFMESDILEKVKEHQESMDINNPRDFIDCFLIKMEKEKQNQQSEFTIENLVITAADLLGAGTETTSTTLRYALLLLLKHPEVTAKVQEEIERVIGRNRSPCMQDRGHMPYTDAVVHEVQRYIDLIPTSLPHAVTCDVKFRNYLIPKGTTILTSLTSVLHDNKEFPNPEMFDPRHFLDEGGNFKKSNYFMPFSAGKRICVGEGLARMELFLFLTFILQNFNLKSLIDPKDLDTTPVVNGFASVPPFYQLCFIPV
Chain of Peroxisome proliferator-activated receptor alpha (Homo sapiens) (Q07869 whole entry, looked up, the tested form may be a part): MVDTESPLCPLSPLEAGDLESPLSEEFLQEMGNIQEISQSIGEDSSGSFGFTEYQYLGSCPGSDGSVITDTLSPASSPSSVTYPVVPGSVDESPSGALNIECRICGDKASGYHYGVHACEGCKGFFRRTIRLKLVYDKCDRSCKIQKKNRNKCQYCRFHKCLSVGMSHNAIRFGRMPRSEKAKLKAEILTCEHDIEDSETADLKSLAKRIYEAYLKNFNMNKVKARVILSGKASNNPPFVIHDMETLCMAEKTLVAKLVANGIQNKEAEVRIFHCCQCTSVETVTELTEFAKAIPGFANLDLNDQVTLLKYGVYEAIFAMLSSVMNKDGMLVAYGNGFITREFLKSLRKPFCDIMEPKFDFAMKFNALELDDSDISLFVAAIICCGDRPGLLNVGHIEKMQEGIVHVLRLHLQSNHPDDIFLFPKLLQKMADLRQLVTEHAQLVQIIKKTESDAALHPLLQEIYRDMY
Chain of Cytochrome P450 1A2 (Homo sapiens) (P05177 whole entry, looked up): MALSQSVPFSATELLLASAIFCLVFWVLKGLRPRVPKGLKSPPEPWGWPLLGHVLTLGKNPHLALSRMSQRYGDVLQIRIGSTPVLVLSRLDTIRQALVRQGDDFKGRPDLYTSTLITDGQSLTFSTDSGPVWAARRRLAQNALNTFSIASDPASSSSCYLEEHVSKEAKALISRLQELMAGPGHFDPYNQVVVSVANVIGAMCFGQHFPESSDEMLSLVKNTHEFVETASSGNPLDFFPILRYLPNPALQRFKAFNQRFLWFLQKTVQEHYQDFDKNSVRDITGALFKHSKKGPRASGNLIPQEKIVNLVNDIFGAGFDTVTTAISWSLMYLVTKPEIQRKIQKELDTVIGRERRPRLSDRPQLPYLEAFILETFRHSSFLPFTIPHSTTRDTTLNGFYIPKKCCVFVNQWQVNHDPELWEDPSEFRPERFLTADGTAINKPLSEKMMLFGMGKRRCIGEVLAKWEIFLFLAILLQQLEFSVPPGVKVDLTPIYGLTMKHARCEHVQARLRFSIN
Chain of Cytochrome P450 3A4 (Homo sapiens) (P08684 whole entry, looked up): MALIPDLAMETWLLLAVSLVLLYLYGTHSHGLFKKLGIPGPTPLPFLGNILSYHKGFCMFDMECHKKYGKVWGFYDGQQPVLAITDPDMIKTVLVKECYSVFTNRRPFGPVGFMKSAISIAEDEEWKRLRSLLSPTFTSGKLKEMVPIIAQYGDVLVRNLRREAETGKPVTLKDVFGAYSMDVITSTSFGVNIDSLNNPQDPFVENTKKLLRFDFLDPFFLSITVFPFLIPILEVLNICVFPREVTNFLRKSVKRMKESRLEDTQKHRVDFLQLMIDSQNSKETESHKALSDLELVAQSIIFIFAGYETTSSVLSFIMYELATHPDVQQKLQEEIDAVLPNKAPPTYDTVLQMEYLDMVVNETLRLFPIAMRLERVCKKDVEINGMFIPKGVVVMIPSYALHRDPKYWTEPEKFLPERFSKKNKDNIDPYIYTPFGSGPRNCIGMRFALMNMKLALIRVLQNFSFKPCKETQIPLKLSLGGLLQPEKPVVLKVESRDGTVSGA
Chain of Lysosomal acid glucosylceramidase (Homo sapiens) (P04062 whole entry, looked up): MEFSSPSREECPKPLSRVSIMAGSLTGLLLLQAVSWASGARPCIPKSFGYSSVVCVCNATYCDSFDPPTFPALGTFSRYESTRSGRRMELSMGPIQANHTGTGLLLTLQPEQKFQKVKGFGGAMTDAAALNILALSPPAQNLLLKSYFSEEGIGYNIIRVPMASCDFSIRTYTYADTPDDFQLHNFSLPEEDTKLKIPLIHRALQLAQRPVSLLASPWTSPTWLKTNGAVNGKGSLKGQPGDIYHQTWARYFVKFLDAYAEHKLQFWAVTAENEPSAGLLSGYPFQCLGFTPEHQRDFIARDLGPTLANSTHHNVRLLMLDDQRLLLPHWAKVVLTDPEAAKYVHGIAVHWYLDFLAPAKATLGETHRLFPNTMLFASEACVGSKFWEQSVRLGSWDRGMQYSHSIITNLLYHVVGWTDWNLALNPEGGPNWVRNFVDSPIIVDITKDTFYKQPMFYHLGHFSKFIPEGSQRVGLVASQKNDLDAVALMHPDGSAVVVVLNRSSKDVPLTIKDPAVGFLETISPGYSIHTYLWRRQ
Chain of 3',5'-cyclic-AMP phosphodiesterase 4B (Homo sapiens) (Q07343 whole entry, looked up): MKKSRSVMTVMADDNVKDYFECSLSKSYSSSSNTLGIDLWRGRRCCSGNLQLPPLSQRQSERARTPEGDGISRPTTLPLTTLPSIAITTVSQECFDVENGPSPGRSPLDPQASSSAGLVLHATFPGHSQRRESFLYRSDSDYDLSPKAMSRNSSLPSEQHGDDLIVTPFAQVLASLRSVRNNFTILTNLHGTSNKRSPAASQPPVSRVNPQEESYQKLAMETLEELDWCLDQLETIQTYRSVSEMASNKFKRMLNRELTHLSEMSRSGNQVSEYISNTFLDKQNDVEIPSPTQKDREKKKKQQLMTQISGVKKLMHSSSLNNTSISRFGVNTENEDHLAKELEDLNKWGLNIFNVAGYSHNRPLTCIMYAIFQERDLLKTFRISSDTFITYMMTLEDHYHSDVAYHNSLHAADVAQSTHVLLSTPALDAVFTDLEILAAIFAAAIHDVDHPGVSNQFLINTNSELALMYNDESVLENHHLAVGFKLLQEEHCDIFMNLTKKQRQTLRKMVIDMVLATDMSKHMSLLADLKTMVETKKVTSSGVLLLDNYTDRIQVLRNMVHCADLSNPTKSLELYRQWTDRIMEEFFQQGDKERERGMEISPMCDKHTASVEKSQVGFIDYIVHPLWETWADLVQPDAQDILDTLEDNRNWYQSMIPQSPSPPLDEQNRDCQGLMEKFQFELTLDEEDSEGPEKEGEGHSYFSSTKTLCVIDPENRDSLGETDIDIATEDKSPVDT
Chain of Glutathione peroxidase 1 (Homo sapiens) (P07203 whole entry, looked up): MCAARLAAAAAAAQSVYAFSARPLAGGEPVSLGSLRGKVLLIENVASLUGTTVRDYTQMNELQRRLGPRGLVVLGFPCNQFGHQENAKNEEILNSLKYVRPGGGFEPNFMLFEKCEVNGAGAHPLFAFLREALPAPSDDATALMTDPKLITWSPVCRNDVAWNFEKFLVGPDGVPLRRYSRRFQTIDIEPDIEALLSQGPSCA

As for `O=C(O)c1ccccc1`, the Potency in test [1] and in test [2] was > 92 µM (inactive) throughout. In addition, the Potency result in test [3] and in test [10] was “inactive” in each case. In addition, in test [4], the outcome was inactive. Moreover, the max response in test [5] is -4.31%; in test [7] it was -2.27% (inactive); in test [8] it was 1.2% (inactive); in test [9] it was -1.04% (inactive). Besides, the activation in test [6] is 2.1% (inactive).
Turning to `CCCCCCCC/C=C\CCCCCCCCCCCCCC(=O)O`, in test [10], the Potency result is “inactive”.
Turning to `C=CC(C)(CCC=C(C)C)OC(C)=O` (stereo not given), the max response in [5] is -5.27%; in test [7], -0.802% (inactive); in [8], -13.5% (inactive); in test [9], -14.2% (inactive). Moreover, in [6], the activation was 3.8% (inactive).
`CC1(C)CC[C@]2(C(=O)O)CC[C@]3(C)C(=CCC4[C@@]5(C)CC[C@@H](O)C(C)(C)C5CC[C@]43C)C2C1` (stereo not given in full): in [10], the Potency result was “inactive”.
For `COc1ccc(/C=C/c2cc(OC)cc(=O)o2)cc1`, the Potency in test [1] is > 92 µM (inactive); in test [2], > 92 µM (inactive); in [6], 10 µM (active). Also, the Potency entry in test [3] is “inactive”. Further, the result in test [4] was inactive. In addition, the max response in test [5] is 19.1%; in [7], 9.34% (inactive); in [8] it was 11.1% (inactive); in [9] it was -19.9% (inactive).
Regarding `COc1cc(/C=C/c2ccccc2)oc(=O)c1`, the Potency is > 92 µM (inactive) in test [1], > 92 µM (inactive) in test [2], 15.8 µM (active) in [3] and 7.08 µM (active) in test [6]. The result in [11] and in test [4] was inactive. In addition, the max response in test [5] was 21.7%; in [7] it was -1.59% (inactive); in test [8] it was -6.81% (inactive); in test [9] it was -23% (inactive).
Consider `CCCCCCCC/C=C/CCCCCCCCCC(=O)O`, for which the Potency entry in test [10] was “inactive”.
Same read-out and setting: then `O=C(/C=C/c1ccc(O)c(O)c1)OC1[C@H](O)CC(O)(C(=O)O)C[C@@H]1O` (stereo not given in full), with “inactive”.
With `CCCCC/C=C/C/C=C/CCCCCCCC(=O)O`, the Potency entry in test [12] is “inactive”. For the same molecule, the Potency in test [10] was 22.4 µM (active).
As for `C=C(C)C1CC=C(C)C(O)C1` (stereo not given), the Potency in test [1] and in [2] was > 92 µM (inactive) throughout. The Potency entry in test [3] is “inactive”. Besides, in test [4], the molecule was called inactive. For the same molecule, the max response in [5] was -6.28%; in test [7], -4.25% (inactive); in test [8] it was -2.07% (inactive); in test [9], 0.258% (inactive). The activation in test [6] is -0.5% (inactive).
With `CCCCCC(=O)O`, the Potency entry in [10] is “inactive”.
For `CN1CCN(c2nc(-c3ccoc3)nc3ccccc23)CC1`, the values for the Potency in test [13], in test [15] and in test [17] were > 11.4 µM (inactive), 1.26 µM (active) and > 46 µM (inactive), respectively. In addition, the activity change, negative = inhibition is 6.84% (inactive) in test [14] and -2.81% (inactive) in test [16]. In test [11], the molecule was classed as inactive.
As to `O=c1c(CCc2ccccc2)nc2cnc(Oc3ccccc3)nc2n1C1CC1`, the Potency in test [13] was > 11.4 µM (inactive); in test [15] it was 7.94 µM (active). In addition, the activity change, negative = inhibition was -15.6% (inactive) in test [14] and -5.31% (inactive) in [16]. In addition, the molecule was called inactive in test [11].
On to `CN1CCN(c2ncc3nc(-c4cn(C)c5ccccc45)c(=O)n(C[C@H]4CCCO4)c3n2)CC1`, for which the Potency in test [13] is > 11.4 µM (inactive); in test [15] it was 6.31 µM (active). Moreover, the results for the activity change, negative = inhibition in test [14] and in test [16] were -8.04% (inactive) and 3.64% (inactive), respectively. Moreover, the Potency result in [18] is “inactive”.
As to `COc1cccc(Cn2c(=O)cnc3cnc(N(C)C)nc32)c1`, the Potency in test [13] is > 11.4 µM (inactive); in [15], 6.31 µM (active); in test [17] it was > 46 µM (inactive); in test [19], 2.51 µM (active). The results for the activity change, negative = inhibition in [14] and in test [16] were -10.4% (inactive) and -0.24% (inactive), respectively. For the same molecule, the call in test [11] was inactive.
Take `O=c1cnc2cnc(N3CCOCC3)nc2n1Cc1cccs1`: the Potency in test [13] was > 11.4 µM (inactive); in [15], 2.51 µM (active); in [17] it was > 46 µM (inactive). The activity change, negative = inhibition is -3.18% (inactive) in test [14] and -0.57% (inactive) in test [16]. Besides, in test [18], the Potency result was “inactive”. In addition, in [11], the call was inactive.
